Only some compounds are listed: those with a hit (about 3.7% of all), similar ones and a draw of the others.
FadD28 binding: inhibitors of Mycobacterium tuberculosis FadD28 bisubstrate binding | FadD28 bisubstrate probe binding, fluorescence polarization | inhibition, % at 12.5 µM | actives 0.22% (n = 360,000); in the data active = inhibition above about 8.5%, passing the limit was not always enough
Mtb bLac sens: beta-lactam sensitization of Mtb H37Rv; M. tuberculosis H37Rv growth with meropenem, percent inhibition; inhibition, % at 25 µM; actives 0.27% (n = 330,000); call rule not given here;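 also: growth measured after seven days incubation then overnight dye step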
GDH-TPI inh: counter-screen for M. tuberculosis FBA inhibitors: GDH-TPI coupled enzymes | GDH-TPI coupled enzyme counterscreen, NADH absorbance | inhibition, % at 4.8 µM | actives 1.2% (n = 360,000) | AID 588335; in the data active = inhibition above about 30%
UGM FP inh: inhibitors of M. tuberculosis UDP-galactopyranose mutase; AID 504406; actives 0.06% (n = 320,000); inhibition, % at 10 µM; P9WIQ1; purified UGM, fluorescence polarization probe displacement; in the data active = inhibition above about 10%, passing the limit was not always enough
Target sequence (P9WIQ1 whole entry, looked up): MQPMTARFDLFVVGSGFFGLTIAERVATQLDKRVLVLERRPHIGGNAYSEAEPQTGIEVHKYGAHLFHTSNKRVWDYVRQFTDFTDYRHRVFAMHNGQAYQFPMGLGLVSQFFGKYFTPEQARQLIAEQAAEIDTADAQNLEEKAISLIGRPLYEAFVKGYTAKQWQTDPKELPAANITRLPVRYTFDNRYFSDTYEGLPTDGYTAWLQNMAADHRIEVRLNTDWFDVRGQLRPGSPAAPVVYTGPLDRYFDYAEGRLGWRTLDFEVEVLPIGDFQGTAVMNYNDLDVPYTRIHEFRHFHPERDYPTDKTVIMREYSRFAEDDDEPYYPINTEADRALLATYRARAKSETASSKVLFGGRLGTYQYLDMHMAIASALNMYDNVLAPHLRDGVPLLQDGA
Rv3671c inh: Rv3671c (M. tuberculosis) protease inhibition. actives 0.048% (n = 320,000). P9WHR9. inhibition, % at 5.96 µM; in the data active = inhibition above about 38%;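 also: extracellular domain of Rv3671c used as enzyme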
FBA Mtb inh: inhibitors of M. tuberculosis fructose-bisphosphate aldolase; purified M. tuberculosis FBA, fluorescence read-out; inhibition, % at 1 µM; actives 2.3% (n = 360,000); AID 588726; in the data active = inhibition above about 27%
Numbers stand for hits.

`O=C(N/N=C1\CCS(=O)(=O)c2ccc(F)cc21)c1ccc(O)cc1` gave FadD28 binding inactive, Mtb bLac sens inactive, GDH-TPI inh 45.6, UGM FP inh inactive, Rv3671c inh inactive and FBA Mtb inh inactive.
O=C(N/N=C\c1c(O)ccc2ccccc12)c1ccc(O)cc1 was read as FadD28 binding inactive, Mtb bLac sens inactive, GDH-TPI inh inactive, UGM FP inh inactive, Rv3671c inh inactive and FBA Mtb inh inactive.
Screening COc1ccncc1-c1ccccc1C1=CC(=O)CC(C)(C)C1=O returned FadD28 binding inactive, GDH-TPI inh inactive and FBA Mtb inh inactive.
COc1ccccc1NC(=O)c1cnc2n(c1=O)CCS2 was read as FadD28 binding inactive, Mtb bLac sens inactive, GDH-TPI inh 37, UGM FP inh inactive, Rv3671c inh inactive and FBA Mtb inh inactive.
CCCCOC(=O)Nc1nnc(CCOCC)s1 was read as FadD28 binding inactive, Mtb bLac sens inactive, GDH-TPI inh 46.8, UGM FP inh inactive, Rv3671c inh inactive and FBA Mtb inh inactive.
`Cc1cccc(S(=O)(=O)C(C#N)c2nc3ccccc3nc2N2CCCC2)c1` (stereo not drawn) gave FadD28 binding inactive, Mtb bLac sens inactive, GDH-TPI inh inactive, UGM FP inh inactive, Rv3671c inh inactive and FBA Mtb inh 74.4.
For COC(=O)C1=C(c2ccc(OC(F)(F)F)cc2)C[C@@H]2CC[C@H]1N2C(=O)NCCc1ccccc1 the results were FadD28 binding inactive, Mtb bLac sens inactive, GDH-TPI inh 57.9, UGM FP inh inactive, Rv3671c inh inactive and FBA Mtb inh inactive.
Screening Cc1ccnc(SCC(=O)Nc2sccc2C#N)n1 returned FadD28 binding inactive, Mtb bLac sens inactive, GDH-TPI inh inactive, UGM FP inh inactive, Rv3671c inh inactive and FBA Mtb inh inactive.
For Cn1ccnc1C(O)c1ccccc1 (stereo not drawn) the results were FadD28 binding inactive, Mtb bLac sens inactive, GDH-TPI inh inactive, UGM FP inh inactive, Rv3671c inh inactive and FBA Mtb inh inactive.
`COc1ccc(-c2nnc(COc3ccc4ccccc4c3)o2)cc1OC` gave FadD28 binding inactive, Mtb bLac sens inactive, GDH-TPI inh inactive, UGM FP inh inactive, Rv3671c inh inactive and FBA Mtb inh inactive.
`N#Cc1nc(-c2ccccc2)oc1N1CCC(C(N)=O)CC1` gave FadD28 binding inactive, Mtb bLac sens inactive, GDH-TPI inh inactive, UGM FP inh inactive, Rv3671c inh inactive and FBA Mtb inh active.
Screening CCCCn1c(-c2ccc(C(C)(C)C)cc2)nc2cc3[nH]c(=O)c(C(C)C)nc3cc21 returned FadD28 binding inactive, Mtb bLac sens inactive, GDH-TPI inh inactive, UGM FP inh inactive, Rv3671c inh inactive and FBA Mtb inh inactive.
For Cn1c2ccc(Br)cc2c2nnc(SCC(=O)O)nc21 the results were FadD28 binding inactive, Mtb bLac sens inactive, GDH-TPI inh 30.8, UGM FP inh inactive, Rv3671c inh inactive and FBA Mtb inh inactive.
`Cc1cc(=O)oc2cc(OC(C(=O)O)c3ccccc3)ccc12` (stereo not drawn) gave Mtb bLac sens inactive, GDH-TPI inh inactive, UGM FP inh inactive, Rv3671c inh inactive and FBA Mtb inh inactive.
`O=C(c1ccccc1)c1ccc(N2CCOCC2)cc1` gave FadD28 binding inactive, GDH-TPI inh 37.9 and FBA Mtb inh inactive.
`CCCCn1c(=NC(=O)c2cccnc2)c(C#N)cc2c(=O)n3cccc(C)c3nc21` gave FadD28 binding inactive, Mtb bLac sens inactive, GDH-TPI inh inactive, UGM FP inh inactive, Rv3671c inh inactive and FBA Mtb inh 194.
Screening O=C(Cc1ccccc1)c1ccc(N2CCOCC2)cc1 returned FadD28 binding inactive, GDH-TPI inh 37.1 and FBA Mtb inh inactive.
CCc1cc(=O)oc2cc(C)cc(OCC(=O)NCCCN3CCOCC3)c12 was read as FadD28 binding inactive, Mtb bLac sens inactive, GDH-TPI inh inactive, UGM FP inh inactive, Rv3671c inh inactive and FBA Mtb inh 116.
Screening CCCc1cc(=O)oc2c3c(cc(OCC(=O)NCc4ccccn4)c12)OC(C)(C)CC3 returned FadD28 binding inactive, Mtb bLac sens inactive, GDH-TPI inh inactive, UGM FP inh inactive, Rv3671c inh inactive and FBA Mtb inh 192.
`Cc1ccnc(NC(=O)c2cnc(Cl)c(Cl)c2)c1` gave FadD28 binding inactive, Mtb bLac sens inactive, GDH-TPI inh inactive, UGM FP inh inactive, Rv3671c inh inactive and FBA Mtb inh inactive.
CCOCCCNC(=S)NCCNc1nc2ccc(C)cc2cc1C#N was read as FadD28 binding inactive, Mtb bLac sens inactive, GDH-TPI inh inactive, UGM FP inh inactive, Rv3671c inh inactive and FBA Mtb inh inactive.
For CCNC(=S)N/N=C/c1ccco1 the results were FadD28 binding inactive, Mtb bLac sens inactive, GDH-TPI inh inactive, UGM FP inh inactive, Rv3671c inh inactive and FBA Mtb inh inactive.
For COc1ccccc1NS(=O)(=O)c1c(C(=O)N2CCCC2)c(C)n(C)c1C the results were FadD28 binding inactive, Mtb bLac sens inactive, GDH-TPI inh inactive, UGM FP inh inactive, Rv3671c inh inactive and FBA Mtb inh inactive.
For CCC(=O)c1ccc(N2CCN(C(=O)c3ccccc3F)CC2)c(F)c1 the results were FadD28 binding inactive, Mtb bLac sens inactive, GDH-TPI inh inactive, UGM FP inh inactive, Rv3671c inh inactive and FBA Mtb inh inactive.
`COc1cc(CN(C)Cc2cccc3ccccc23)cc([N+](=O)[O-])c1O` gave FadD28 binding inactive, Mtb bLac sens inactive, GDH-TPI inh inactive, UGM FP inh inactive, Rv3671c inh inactive and FBA Mtb inh inactive.
Screening O=C(CN1CCCC1)Nc1ccc(F)cc1 returned FadD28 binding inactive, Mtb bLac sens inactive, GDH-TPI inh inactive, UGM FP inh inactive, Rv3671c inh inactive and FBA Mtb inh inactive.
Cn1c(C(=O)N/N=C/c2ccccc2)cc2ccccc21 was read as FadD28 binding inactive, Mtb bLac sens inactive, GDH-TPI inh inactive, UGM FP inh inactive, Rv3671c inh inactive and FBA Mtb inh inactive.
Screening N#Cc1nc(-c2ccc(F)cc2)oc1N1CCC(C(N)=O)CC1 returned FadD28 binding inactive, Mtb bLac sens inactive, GDH-TPI inh inactive, UGM FP inh inactive, Rv3671c inh inactive and FBA Mtb inh active.
Screening O=C1NC(=Nc2ccccc2Cl)S/C1=C\c1ccc(C(=O)O)cc1 returned FadD28 binding inactive, Mtb bLac sens inactive, GDH-TPI inh 41, UGM FP inh inactive, Rv3671c inh inactive and FBA Mtb inh inactive.
COc1cccc(NC(=O)CN(C)C(=O)CC2CCCC2)c1 was read as FadD28 binding inactive, GDH-TPI inh inactive and FBA Mtb inh inactive.
`COc1ccc(C(=O)c2c[nH]c(C(=O)NCCCn3ccnc3)c2)cc1` gave FadD28 binding inactive, Mtb bLac sens inactive, GDH-TPI inh inactive, UGM FP inh inactive, Rv3671c inh inactive and FBA Mtb inh inactive.
